Measured values from PubChem BioAssay (NCATS).
Where “and” joins values, the source holds several entries; their conditions need not be identical. Identical values can stand only once. Records with an inconclusive call do not appear. Calls of active or inactive are those of the source. Unless noted, calls follow the shape of the full dose curve.

Columns and labels:
[1] = molecular target: Glucocorticoid receptor (Homo sapiens) (UniProt P04150); assay: qHTS assay for small molecule agonists of glucocorticoid receptor signaling (AID 588532; active = well fitted curve in the direction sought with a large enough effect in the signal ratio, with a control signal flat; the % refers to the signal ratio;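 also: 100% = dexamethasone at 0.1 µM and 0% = DMSO only wells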); details: HeLa MMTV-bla, beta-lactamase ratio, agonist, 18 h; stronger effect = higher value; percent of dexamethasone control, DMSO zero
Glucocorticoid receptor (Homo sapiens), sequence (P04150 whole entry, looked up): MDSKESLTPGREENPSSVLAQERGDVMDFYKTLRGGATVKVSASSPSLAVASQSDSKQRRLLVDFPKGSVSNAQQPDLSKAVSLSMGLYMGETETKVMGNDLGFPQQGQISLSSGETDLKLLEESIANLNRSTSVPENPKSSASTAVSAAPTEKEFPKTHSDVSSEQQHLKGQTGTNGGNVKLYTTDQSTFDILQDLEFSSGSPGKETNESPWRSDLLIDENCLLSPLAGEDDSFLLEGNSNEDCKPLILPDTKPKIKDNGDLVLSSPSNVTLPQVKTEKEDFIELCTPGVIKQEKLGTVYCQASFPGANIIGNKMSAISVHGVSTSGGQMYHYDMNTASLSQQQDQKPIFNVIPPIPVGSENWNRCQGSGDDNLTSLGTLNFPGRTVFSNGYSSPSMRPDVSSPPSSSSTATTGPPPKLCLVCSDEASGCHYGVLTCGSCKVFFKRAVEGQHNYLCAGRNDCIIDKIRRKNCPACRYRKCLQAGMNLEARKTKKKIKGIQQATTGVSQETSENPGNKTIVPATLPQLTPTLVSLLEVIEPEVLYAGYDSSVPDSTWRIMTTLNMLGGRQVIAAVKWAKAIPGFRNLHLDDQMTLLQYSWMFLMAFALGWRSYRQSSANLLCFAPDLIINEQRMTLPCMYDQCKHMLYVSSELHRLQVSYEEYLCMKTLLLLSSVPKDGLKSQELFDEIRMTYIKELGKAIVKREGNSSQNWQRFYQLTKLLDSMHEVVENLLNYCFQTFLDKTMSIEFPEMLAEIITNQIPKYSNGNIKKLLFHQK
Summary of the method: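 Titration series, up to 92 uM, applied to GRE-bla HeLa cells for 18 h at 37 C. Detection by CCF4 FRET substrate after 2 h at RT.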

[2] = molecular target: Glucocorticoid receptor (Homo sapiens) (UniProt P04150); assay: qHTS assay for small molecule antagonists of glucocorticoid receptor signaling (AID 588533; active = well fitted inhibition curve with a large enough effect in the signal ratio, with a control signal flat, not every such curve was filed as active; the % refers to the signal ratio;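 also: cells stimulated with 2 nM dexamethasone as agonist; % is scaled to controls: 0 for no effect and ±100 for the full control effect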); details: HeLa MMTV-bla, GRE beta-lactamase ratio, antagonist mode, 18 h; series mostly up to 76.8 µM
Summary of the method: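 Antagonist-mode qHTS: compound titrations added to GRE-bla HeLa cells, then dexamethasone 2 nM final; 18 h, 37 C. CCF4 FRET fluorescence normalized to dexamethasone and DMSO; IC50 from Hill fit.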

[3] = molecular target: Peroxisome proliferator-activated receptor gamma (Homo sapiens) (UniProt P37231); assay: qHTS assay for small molecule agonists of peroxisome proliferator-activated receptor gamma signaling (AID 588536; active = well fitted curve in the direction sought with a large enough effect in the signal ratio, with a control signal flat, not every such curve was filed as active; the % refers to the signal ratio;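 also: 0% = DMSO basal wells and 100% = rosiglitazone at 2 µM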); details: HEK293 PPARg-UAS-bla, beta-lactamase ratio, 16 h, percent of rosiglitazone response, DMSO as zero; series mostly up to 76.7 µM
Peroxisome proliferator-activated receptor gamma (Homo sapiens), sequence (P37231 whole entry, looked up): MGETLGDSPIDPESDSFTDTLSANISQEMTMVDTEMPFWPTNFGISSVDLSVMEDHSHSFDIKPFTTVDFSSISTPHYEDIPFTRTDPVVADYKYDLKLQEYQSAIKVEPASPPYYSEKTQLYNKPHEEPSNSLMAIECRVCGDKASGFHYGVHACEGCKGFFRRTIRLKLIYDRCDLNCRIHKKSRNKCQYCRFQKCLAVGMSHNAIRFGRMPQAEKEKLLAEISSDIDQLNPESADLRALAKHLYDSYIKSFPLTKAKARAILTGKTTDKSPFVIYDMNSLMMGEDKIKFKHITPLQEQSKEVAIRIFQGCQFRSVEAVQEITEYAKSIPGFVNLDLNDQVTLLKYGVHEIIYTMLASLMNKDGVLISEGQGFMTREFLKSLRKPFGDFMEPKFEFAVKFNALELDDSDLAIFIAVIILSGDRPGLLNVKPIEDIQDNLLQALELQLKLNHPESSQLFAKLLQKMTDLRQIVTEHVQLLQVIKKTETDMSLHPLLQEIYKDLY
Summary of the method: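 PPAR-gamma-UAS-bla HEK293 cells in medium with 1% charcoal/dextran-treated FBS were exposed to compounds for 16 h at 37 C. Beta-lactamase activity was read with CCF4 substrate (405 nm excitation, 460/530 nm emission).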

[4] = molecular target: Peroxisome proliferator-activated receptor gamma (Homo sapiens) (UniProt P37231); assay: qHTS assay for small molecule antagonists of peroxisome proliferator-activated receptor gamma signaling (AID 588537; active = well fitted inhibition curve with a large enough effect in the signal ratio, with a control signal flat, not every such curve was filed as active; the % refers to the signal ratio;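 also: reporter cells co-stimulated with 50 nM rosiglitazone agonist during compound treatment; % of control where 0% means no effect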); details: HEK293 PPARg-UAS-bla, beta-lactamase ratio, antagonist mode; series mostly up to 76.8 µM
Summary of the method: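 PPAR-gamma-UAS-bla HEK293 cells (3000/well, 1% charcoal/dextran-stripped FBS) were preincubated 6-6.5 h at 37 C, given titrated compounds, then stimulated with 50 nM rosiglitazone for 16 h. Beta-lactamase activity was read with CCF4 dye; IC50 came from Hill fits.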

[5] = molecular target: Vitamin D3 receptor (Homo sapiens) (UniProt P11473); assay: qHTS assay for small molecule antagonists of vitamin D receptor signaling (AID 588541); details: HEK293T VDR-UAS-bla, beta-lactamase ratio, antagonist mode; series mostly up to 76.7 µM;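 also: receptor activated by calcitriol during compound treatment; % is scaled to controls: 0 for no effect and ±100 for the full control effect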
Vitamin D3 receptor (Homo sapiens), sequence (P11473 whole entry, looked up): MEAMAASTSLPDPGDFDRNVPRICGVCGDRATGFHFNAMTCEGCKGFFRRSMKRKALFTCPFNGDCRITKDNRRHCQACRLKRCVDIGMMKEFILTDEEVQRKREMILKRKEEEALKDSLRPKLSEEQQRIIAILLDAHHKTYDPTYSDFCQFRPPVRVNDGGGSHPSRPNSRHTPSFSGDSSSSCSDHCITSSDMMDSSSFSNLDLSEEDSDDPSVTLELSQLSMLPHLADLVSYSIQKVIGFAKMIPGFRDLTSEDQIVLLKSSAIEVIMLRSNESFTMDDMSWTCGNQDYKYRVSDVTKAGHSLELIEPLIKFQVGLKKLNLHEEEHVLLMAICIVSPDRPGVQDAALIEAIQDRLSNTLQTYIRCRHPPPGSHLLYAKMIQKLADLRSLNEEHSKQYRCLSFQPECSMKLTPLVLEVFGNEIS
Summary of the method: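 VDR-UAS-bla HEK293T cells (2000/well, 2% charcoal-stripped FBS) were treated with titrated compounds plus 1-alpha,25-dihydroxyvitamin D3 (50 nM or 3 nM final) for 16 h at 37 C. CCF4 beta-lactamase fluorescence was read; Hill fits gave IC50.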

[6] = molecular target: Vitamin D3 receptor (Homo sapiens) (UniProt P11473); assay: qHTS assay for small molecule agonists of vitamin D receptor signaling (AID 588543); details: HEK293T VDR-UAS-bla, beta-lactamase ratio, 16 h; series mostly up to 76.8 µM;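 also: 0% = DMSO basal and 100% = reference agonist control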
Summary of the method: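 β-lactamase reporter, VDR-UAS-bla HEK293T, agonist mode. Cells plated 5 h at 37 °C, compound titration 16 h at 37 °C, CCF4 dye 2 h RT, ratio 460/530 nm. Hill fit → EC50, efficacy vs 50 nM 1α,25-(OH)2D3.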

[7] = qHTS assay for small molecule agonists of retinoid X receptor alpha signaling (AID 588544); details: HEK293T RXRa-UAS-bla, beta-lactamase reporter, 18 h; 530 nm emission;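 as to activation: 0% = DMSO basal wells and 100% = reference agonist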
[8] = molecular target: Retinoic acid receptor RXR-alpha (Homo sapiens) (UniProt P19793); assay: as above; details: HEK293T RXRa-UAS-bla, beta-lactamase reporter, 18 h; series mostly up to 76.7 µM
Retinoic acid receptor RXR-alpha (Homo sapiens), sequence (P19793 whole entry, looked up): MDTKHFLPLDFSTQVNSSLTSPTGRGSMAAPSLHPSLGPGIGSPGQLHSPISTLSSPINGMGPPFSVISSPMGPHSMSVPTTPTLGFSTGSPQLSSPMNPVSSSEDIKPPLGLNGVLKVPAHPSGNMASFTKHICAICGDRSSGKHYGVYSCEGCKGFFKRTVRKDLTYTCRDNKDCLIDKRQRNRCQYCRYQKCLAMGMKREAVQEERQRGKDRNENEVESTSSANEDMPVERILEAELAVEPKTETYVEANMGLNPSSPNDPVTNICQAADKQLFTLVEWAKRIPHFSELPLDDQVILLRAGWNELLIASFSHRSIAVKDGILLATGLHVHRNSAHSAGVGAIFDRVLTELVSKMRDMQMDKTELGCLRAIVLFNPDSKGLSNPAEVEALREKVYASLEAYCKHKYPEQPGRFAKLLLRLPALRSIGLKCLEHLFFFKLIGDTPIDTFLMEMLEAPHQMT

[9] = molecular target: Thyroid hormone receptor beta (Homo sapiens) (UniProt P10828); assay: qHTS assay for small molecule agonists of thyroid hormone receptor beta signaling (AID 588545); details: TR-UAS-bla GripTite HEK 293, beta-lactamase ratio, agonist mode, 18 h, percent of T3 response, DMSO as zero; series mostly up to 76.7 µM
Thyroid hormone receptor beta (Homo sapiens), sequence (P10828 whole entry, looked up): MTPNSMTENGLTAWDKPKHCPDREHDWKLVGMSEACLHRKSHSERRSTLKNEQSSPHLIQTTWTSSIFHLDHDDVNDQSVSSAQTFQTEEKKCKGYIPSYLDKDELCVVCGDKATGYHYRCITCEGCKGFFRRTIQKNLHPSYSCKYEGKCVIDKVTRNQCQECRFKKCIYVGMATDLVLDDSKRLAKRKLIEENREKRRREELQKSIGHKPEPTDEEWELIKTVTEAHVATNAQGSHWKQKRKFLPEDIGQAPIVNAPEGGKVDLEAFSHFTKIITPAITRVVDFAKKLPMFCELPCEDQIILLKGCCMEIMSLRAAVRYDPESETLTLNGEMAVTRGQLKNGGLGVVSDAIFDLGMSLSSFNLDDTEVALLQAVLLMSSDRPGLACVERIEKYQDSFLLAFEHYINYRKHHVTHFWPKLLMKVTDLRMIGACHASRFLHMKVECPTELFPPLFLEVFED
Summary of the method: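 Cells (2500/well) were seeded, incubated 4 hrs at 37 C, dosed with a compound series, incubated 18 hrs, loaded with CCF4 dye for 2 hrs at RT, then read for fluorescence. Data were scaled between DMSO (0%) and 10 nM T3 (100%).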

[10] = qHTS assay for small molecule antagonists of retinoid X receptor alpha signaling (AID 588546; active = well fitted inhibition curve with a large enough effect in the signal ratio, with a control signal flat, not every such curve was filed as active; the % refers to the signal ratio;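 also: cells stimulated with 9-cis-retinoic acid as agonist; % is scaled to controls: 0 for no effect and ±100 for the full control effect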); details: HEK293T RXRa-UAS-bla, beta-lactamase ratio, antagonist mode; measured here: W530 green channel, cytotoxicity proxy
Summary of the method: (§1)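 Beta-lactamase reporter inhibition, read as CCF4 fluorescence ratio (ex 405, em 460/530 nm) after 2 h at RT. HEK293T UAS-bla cells, 2500/well, were stimulated with 9-cis-RA at 500 or 100 nM final alongside test compound for 18 h at 37 C.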

[11] = molecular target: Retinoic acid receptor RXR-alpha (Homo sapiens) (UniProt P19793); assay: as above; details: HEK293T RXRa-UAS-bla, beta-lactamase ratio, antagonist mode
Summary of the method: as §1

[12] = molecular target: Thyroid hormone receptor beta (Homo sapiens) (UniProt P10828); assay: qHTS assay for small molecule antagonists of thyroid hormone receptor beta signaling (AID 588547; active = well fitted inhibition curve with a large enough effect in the signal ratio, with a control signal flat, not every such curve was filed as active; the % refers to the signal ratio;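 also: cells stimulated with 0.4 nM T3 agonist during compound exposure; % is scaled to controls: 0 for no effect and ±100 for the full control effect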); details: TR-UAS-bla HEK293, beta-lactamase ratio, antagonist mode, 18 h
Summary of the method: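 TR-UAS-bla GripTite HEK293 cells in 2% charcoal/dextran FBS medium were preincubated 4 h at 37 C, given compound (0.59 nM to 92 uM) plus 0.4 nM T3 (final) for 18 h, then CCF4 for 2 h at RT; Hill fit gave IC50.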

[13] = molecular target: Voltage-gated inwardly rectifying potassium channel KCNH2 (Homo sapiens) (UniProt Q12809); assay: qHTS Assay for Small Molecule Inhibitors of the Human hERG Channel Activity (AID 588834; active = well fitted inhibition curve with a large enough effect;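 also: lower thallium flux fluorescence means stronger hERG block; nearly all actives have a fitted effect of over 50% in size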; also: potency is read from the fitted curve at half-maximal effect); details: U2OS BacMam hERG, FluxOR thallium flux fluorescence; series mostly up to 92.2 µM
Voltage-gated inwardly rectifying potassium channel KCNH2 (Homo sapiens), sequence (Q12809 whole entry, looked up): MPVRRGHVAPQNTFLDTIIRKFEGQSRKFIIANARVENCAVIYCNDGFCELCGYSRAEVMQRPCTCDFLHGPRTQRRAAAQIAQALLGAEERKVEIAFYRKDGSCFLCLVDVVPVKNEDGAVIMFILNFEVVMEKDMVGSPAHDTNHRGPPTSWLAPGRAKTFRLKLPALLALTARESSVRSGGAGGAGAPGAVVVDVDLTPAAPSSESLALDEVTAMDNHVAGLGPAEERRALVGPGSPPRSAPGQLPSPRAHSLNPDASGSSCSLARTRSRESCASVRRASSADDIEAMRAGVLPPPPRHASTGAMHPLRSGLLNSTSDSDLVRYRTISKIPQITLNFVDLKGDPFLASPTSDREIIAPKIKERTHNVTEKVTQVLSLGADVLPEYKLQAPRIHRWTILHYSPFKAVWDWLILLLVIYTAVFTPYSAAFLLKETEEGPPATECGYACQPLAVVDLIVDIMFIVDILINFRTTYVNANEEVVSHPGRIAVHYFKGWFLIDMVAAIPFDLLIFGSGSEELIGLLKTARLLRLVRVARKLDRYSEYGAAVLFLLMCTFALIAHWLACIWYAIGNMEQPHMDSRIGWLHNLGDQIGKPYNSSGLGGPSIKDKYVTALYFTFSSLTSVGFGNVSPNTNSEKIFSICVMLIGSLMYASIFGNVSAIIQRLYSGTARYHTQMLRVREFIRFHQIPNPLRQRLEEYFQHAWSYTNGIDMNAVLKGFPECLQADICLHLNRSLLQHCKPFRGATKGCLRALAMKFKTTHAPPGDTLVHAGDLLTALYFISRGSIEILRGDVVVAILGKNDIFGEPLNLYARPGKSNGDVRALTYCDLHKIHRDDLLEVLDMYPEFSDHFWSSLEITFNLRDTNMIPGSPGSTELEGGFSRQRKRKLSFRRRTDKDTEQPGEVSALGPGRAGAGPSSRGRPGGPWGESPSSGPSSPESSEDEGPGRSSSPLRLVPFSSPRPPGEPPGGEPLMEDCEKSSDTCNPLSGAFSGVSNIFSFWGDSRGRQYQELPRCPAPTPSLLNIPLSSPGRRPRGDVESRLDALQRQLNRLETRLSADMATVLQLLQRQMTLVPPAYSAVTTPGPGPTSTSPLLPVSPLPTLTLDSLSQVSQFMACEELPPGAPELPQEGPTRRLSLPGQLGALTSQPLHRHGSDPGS
Summary of the method: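 Concentration-response qHTS measuring drop in thallium-sensitive dye signal. U2OS cells carrying BacMam hERG; compound exposure ~10 min, then stimulation buffer and 2 min read at 1 sec intervals.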

[14] = qHTS assay for small molecule activators of the p53 signaling pathway (AID 651743; active = well fitted activation curve with a large enough effect in the signal ratio, not every such curve was filed as active; the % refers to the signal ratio; also: % of control where 0% means no effect); details: HCT-116 p53RE-bla, beta-lactamase FRET ratio, 16 h; stronger effect = higher value
Summary of the method: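 p53RE-bla HCT-116 cells with a stably integrated beta-lactamase reporter under p53 response elements were plated, rested 5 hours at 37 C/5% CO2, then exposed to compounds in DMSO for 16 hours at 37 C. LiveBLAzer B/G FRET substrate was read after 2 hours at room temperature.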

[15] = qHTS assay for small molecule activators of the nuclear factor-kappa B (NF-kB) signaling pathway (AID 651749; active = well fitted activation curve with a large enough effect in the signal ratio; the % refers to the signal ratio; also: % of control where 0% means no effect); details: NF-kB-bla ME-180 cells, beta-lactamase FRET ratio, 16 h; stronger effect = higher value
Summary of the method: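 ME-180 cells stably carrying a beta-lactamase reporter under an NF-kB response element were exposed to compound or DMSO vehicle for 16 hr at 37C, 5% CO2. Pathway activation was read by FRET, since reporter expression disrupts FRET.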

[16] = qHTS assay for small molecule antagonists of peroxisome proliferator-activated receptor delta signaling (AID 588535; active = well fitted inhibition curve with a large enough effect in the signal ratio, with a control signal flat, not every such curve was filed as active; the % refers to the signal ratio;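 as to max response: cells co-treated with a PPAR-delta agonist as stimulator during compound exposure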); details: HEK293T PPARd-UAS-bla, beta-lactamase FRET ratio, 18 h; 460 nm channel
Summary of the method: (§2)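 GeneBLAzer PPAR-delta-UAS-bla HEK293T cells in medium with 2% charcoal/dextran FBS were preincubated 5 hrs at 37 C, then given compounds, incubated 18 hrs at 37 C, and read by CCF4 beta-lactamase fluorescence; IC50 from Hill fits.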

[17] = molecular target: Peroxisome proliferator-activated receptor delta (Homo sapiens) (UniProt Q03181); assay: as above; details: HEK293T PPARd-UAS-bla, beta-lactamase FRET ratio, 18 h; series mostly up to 76.7 µM
Peroxisome proliferator-activated receptor delta (Homo sapiens), sequence (Q03181 whole entry, looked up): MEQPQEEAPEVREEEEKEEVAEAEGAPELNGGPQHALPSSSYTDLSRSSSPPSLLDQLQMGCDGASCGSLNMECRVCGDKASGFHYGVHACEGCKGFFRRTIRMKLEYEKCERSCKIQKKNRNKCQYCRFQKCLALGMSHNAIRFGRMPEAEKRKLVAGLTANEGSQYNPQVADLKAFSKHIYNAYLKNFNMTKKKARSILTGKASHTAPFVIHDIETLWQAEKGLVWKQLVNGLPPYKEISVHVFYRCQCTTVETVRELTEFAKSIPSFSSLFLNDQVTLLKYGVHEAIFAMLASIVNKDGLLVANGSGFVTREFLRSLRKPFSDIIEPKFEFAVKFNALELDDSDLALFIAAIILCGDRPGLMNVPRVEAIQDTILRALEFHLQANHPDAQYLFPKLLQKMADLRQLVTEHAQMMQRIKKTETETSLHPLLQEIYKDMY
Summary of the method: as §2

[18] = qHTS assay for small molecule agonists of the antioxidant response element (ARE) signaling pathway (AID 651741; active = well fitted activation curve with a large enough effect in the signal ratio; the % refers to the signal ratio; also: % of control where 0% means no effect); details: HepG2 ARE-bla reporter, beta-lactamase FRET ratio, 16 h; series mostly up to 96 µM
Summary of the method: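 ARE-bla HepG2 cells (beta-lactamase reporter under ARE control) were plated at 2,000 cells/well, preincubated 5 h at 37 C/5% CO2, then treated with DMSO-dissolved compounds for 16 h at 37 C; LiveBLAzer B/G FRET substrate added, fluorescence read after 2 h at room temperature.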

Cc1ccco1
-5.98%: max response [10]
-10.8%: max response [7]
inactive: activation [1] -1.2% | outcome [2] | outcome [3] | outcome [4] | outcome [5] | outcome [6] | outcome [8] | outcome [9] | max response [11] 5.14% | activity change % (negative = inhibition) [12] 12.3% | Potency [13] | activation [14] 2.07% | activation [15] -0.364%

O=C(O)c1cc(Cl)cc(Cl)c1
-0.682%: max response [10]
-6.8%: max response [7]
inactive: activation [1] -5.57% | Potency [17] | outcome [3] | outcome [4] | outcome [8] | max response [11] 11.3% | activity change % (negative = inhibition) [12] 6.89% | Potency [13] | activation [14] 1.56%
29.5%: max response [16]

OC1CCCC1
-8.22%: max response [10]
inactive: activation [1] 0.774% | outcome [2] | outcome [3] | outcome [4] | outcome [5] | outcome [6] | outcome [8] | outcome [9] | max response [11] 5.18% | activity change % (negative = inhibition) [12] 8.64% | Potency [13] | Potency [18] | activation [15] 1.54%
-0.127%: max response [7]

C=C(C)C(=O)OCC(C)O (centres undefined)
-2%: max response [10]
-4.4%: max response [7]
24.5%: max response [16]
inactive: activation [1] -4.2% | Potency [17] | outcome [5] | outcome [6] | outcome [8] | outcome [9] | max response [11] 5.46% | activity change % (negative = inhibition) [12] 11.2% | Potency [18]

O=C(O)/C=C/C(=O)O
-9.62%: max response [7]
-32%: max response [16]
-3.98%: max response [10]
inactive: activation [1] 27.1% | outcome [2] | outcome [5] | outcome [8] | outcome [9] | max response [11] 8.67% | activity change % (negative = inhibition) [12] 3% | activation [14] -2.03% | activation [15] -1.19%

Cc1ccc(C)c([N+](=O)[O-])c1
-7.2%: max response [16]
-15.2%: max response [7]
inactive: activation [1] -1.28% | outcome [3] | outcome [4] | outcome [6] | outcome [8] | outcome [9] | activity change % (negative = inhibition) [12] 0.688% | Potency [13] | activation [15] 0.199%

C=Cc1ccccn1
-16.6%: max response [7]
inactive: activation [1] -3.05% | outcome [2] | outcome [3] | outcome [4] | outcome [5] | outcome [6] | outcome [8] | outcome [9] | max response [11] -1.58% | activity change % (negative = inhibition) [12] -28.4% | Potency [13] | activation [14] -2.17%
-12.9%: max response [10]

CO[Si](CCCNCCC[Si](OC)(OC)OC)(OC)OC
inactive: activation [1] 5.31% | outcome [2] | outcome [3] | outcome [4] | outcome [5] | outcome [6] | outcome [8] | outcome [9] | max response [11] 10.8% | activity change % (negative = inhibition) [12] -0.795% | Potency [13] | Potency [18] | activation [14] 0.23% | activation [15] 0.71%
9.17%: max response [7]
7.72%: max response [10]

Cc1cccc(C)c1[N+](=O)[O-]
3.43% and -1.96%: max response [10]
18.2% and 6.02%: max response [7]
inactive: activation [1] 4.67% and -8.43% | Potency [17] | outcome [3] | outcome [4] | outcome [5] | outcome [6] | outcome [8] | outcome [9] | max response [11] -16.7% and -18.1% | activity change % (negative = inhibition) [12] 3.5% and -3.75% | Potency [13] | Potency [18]
9.63% and 31.4%: max response [16]

CNc1ccc([N+](=O)[O-])cc1
8.47%: max response [10]
3.4%: max response [7]
inactive: activation [1] -3.38% | outcome [2] | outcome [3] | outcome [8] | outcome [9] | max response [11] 0.864% | activity change % (negative = inhibition) [12] 2.18% | Potency [13] | activation [15] -1.5%

CC(C)N=C=NC(C)C
-13.3%: max response [7]
inactive: activation [1] 4.13% | outcome [2] | outcome [3] | outcome [4] | outcome [5] | outcome [6] | outcome [8] | outcome [9] | max response [11] 7.57% | activity change % (negative = inhibition) [12] 1.37% | Potency [18] | activation [14] 1.3% | activation [15] -0.231%
10.7%: max response [10]

O=C(O)c1ccc(Cl)cc1Cl
-6.82%: max response [10]
-11.4%: max response [7]
inactive: activation [1] -5.78% | outcome [2] | outcome [3] | outcome [5] | outcome [6] | outcome [8] | outcome [9] | max response [11] 2.21% | activity change % (negative = inhibition) [12] -8.73% | Potency [13] | activation [14] -4.73% | activation [15] -0.499%

CC(=O)C1(C)CC2=C(CCCC2(C)C)CC1C (centres undefined)
active: Potency [13] 15.8 µM
12.6%: max response [16]
inactive: activation [1] -5.53% | Potency [17] | outcome [3] | outcome [5] | outcome [6] | outcome [8] | max response [11] 25.5% | activity change % (negative = inhibition) [12] -1.03% | Potency [18] | activation [14] -2.14%
-2.18%: max response [10]
-9.8%: max response [7]

Nc1nc(CC(=O)O)cs1
inactive: activation [1] 1.59% | outcome [2] | outcome [3] | outcome [6] | outcome [8] | outcome [9] | max response [11] -13.3% | activity change % (negative = inhibition) [12] 1.64% | Potency [13] | Potency [18] | activation [14] -1.45%
-14%: max response [10]
-4.19%: max response [7]
